According to PubChem BioAssay AID1619 (SRMLSC, 2009):
The whole screen tested about 220,000 compounds, of which about 830 (0.38%) were called active.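 How the source made its calls: active means compound inhibiting the enzyme by more than half at any dose during confirmatory dose-response retesting; inconclusive means strong single-dose inhibitors picked by rank but not retested; inactive means the rest.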 Only a sample is shown. Potency and affinity values are given separately.

These compounds were tested against Leucine aminopeptidase (Plasmodium falciparum (isolate 3D7)) (UniProt Q8IL11) (assay: P. falciparum M17LAP inhibitors, primary screen, biochemical, fluorogenic H-Leu-NHMec substrate, 1536-well (AID 1619;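 further: plate controls were full reaction with DMSO carrier for no effect and no enzyme background for full effect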)). Conditions: recombinant M17LAP, H-Leu-NHMec fluorogenic kinetic assay; at 30 µM; hits give high values.
Chain of Leucine aminopeptidase (Plasmodium falciparum (isolate 3D7)) (Q8IL11 whole entry, looked up): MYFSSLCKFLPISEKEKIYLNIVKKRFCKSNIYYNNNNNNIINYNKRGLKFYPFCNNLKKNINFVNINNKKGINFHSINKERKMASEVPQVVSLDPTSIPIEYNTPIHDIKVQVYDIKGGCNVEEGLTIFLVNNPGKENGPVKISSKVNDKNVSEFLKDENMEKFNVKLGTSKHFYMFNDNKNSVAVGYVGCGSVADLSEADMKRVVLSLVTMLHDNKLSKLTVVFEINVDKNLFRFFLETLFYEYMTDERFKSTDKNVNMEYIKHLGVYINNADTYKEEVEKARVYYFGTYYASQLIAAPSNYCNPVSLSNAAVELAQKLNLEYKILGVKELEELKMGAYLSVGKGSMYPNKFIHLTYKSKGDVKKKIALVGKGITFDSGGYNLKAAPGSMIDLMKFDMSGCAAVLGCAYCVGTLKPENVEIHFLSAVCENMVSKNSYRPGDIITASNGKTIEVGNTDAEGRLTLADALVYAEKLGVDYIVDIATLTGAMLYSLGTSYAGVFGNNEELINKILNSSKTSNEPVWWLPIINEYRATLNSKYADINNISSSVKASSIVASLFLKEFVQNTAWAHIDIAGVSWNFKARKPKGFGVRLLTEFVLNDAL

inhibition, inactive:
CCOC(=O)c1ccc(NC(=O)C2CCCN(S(=O)(=O)c3cnc[nH]3)C2)cc1 (stereo not given) -0.78%
COc1ccc(CN2CCN(C(C)C)C(CCO)C2)cc1Cn1cncn1 (stereo not given) 1.4%
COc1ccc(N2CCN(CCCNC(=O)C3CCC(CNc4nc(=S)[nH]c5ccccc45)CC3)CC2)cc1 (stereo not given) 10.8%
COc1ccccc1N(CC(=O)NCCC1=CCCCC1)S(=O)(=O)c1ccccc1 -1.31%
CC1CN(C2CCN(C(=O)c3ccccc3)CC2)CC(C)O1 (stereo not given) 6.07%
O=C(c1ccccc1F)N(Cc1ccc2c(c1)OCO2)Cc1cc2cc3c(cc2n2nnnc12)OCO3 3.97%
CCOc1ccc(-n2c(=S)sc3c(=O)[nH]c(SCC(=O)C(C)(C)C)nc32)cc1 37%
CCCN(CCC)C(=O)CSc1nc2c(sc(=S)n2-c2ccc(OCC)cc2)c(=O)[nH]1 30.1%
CCN(CC)C(=O)CSc1nc2c(sc(=S)n2-c2ccccc2)c(=O)[nH]1 12%
CCOC(=O)CSc1nc2c(sc(=S)n2-c2ccc(OCC)cc2)c(=O)[nH]1 14.5%
CCOC(=O)CSc1nc2c(sc(=S)n2Cc2ccco2)c(=O)n1-c1ccccc1 6.2%
CCOC(=O)c1sc(=S)n(-c2ccccc2)c1N 6.93%
CCN(CC)C(=O)CSc1nc2c(sc(=S)n2Cc2ccco2)c(=O)n1-c1ccccc1 8.29%
O=S(=O)(c1cc(Cl)cc(Cl)c1)N1CCCC1c1nc2ccccc2s1 (stereo not given) -5.02%
O=C(COc1ncnc2sccc12)Nc1ccc2c(c1)OCCO2 34.8%
COc1ccccc1CNC(=O)COc1ccccc1OC 3.35%
Cc1cccc(NC(=O)Nc2ccc3c(c2)N(C)C(=O)CS3)n1 3.25%
O=c1c2c(-c3ccc(Cl)cc3)csc2ncn1/N=C/c1cccc([N+](=O)[O-])c1O -4.46%
Cc1ccc(N2NC(C)(c3cccs3)NC2=S)cc1 (stereo not given) -1.38%
COc1cc(NC(=O)c2nccnc2N)cc(C(=O)Nc2cccc(C(F)(F)F)c2)c1 -5.13%
O=C(O)c1ccc(Cn2cc(C(F)(F)F)ccc2=O)cc1 -4.03%
O=C(CC1Sc2ccccc2NC1=O)Nc1cccc(-c2nnc3n2CCCCC3)c1 (stereo not given) 3%
O=C(CC1Sc2ccccc2NC1=O)Nc1cccnc1 (stereo not given) 5.83%
O=C(O)c1ccc(NC(=O)C2(c3ccccc3)CCCC2)cc1 3.99%
Fc1cccc2sc(Nc3nc4c(F)cccc4s3)nc12 16.7%
COC(=O)Nc1sc2c(c1C(N)=O)CCC(C)C2 (stereo not given) 26.4%
COc1ccc2nc(Nc3sc4c(c3C(N)=O)CCCC4)sc2c1 8.22%
CC1CCc2c(sc(NC(=O)C3c4ccccc4Oc4ccccc43)c2C(N)=O)C1 (stereo not given) 8.46%
CC(=O)c1ccc(Nc2ccc(-c3ccccc3F)nn2)cc1 28.4%
COC(=O)c1ccccc1NC(=O)C(C)c1ccc([N+](=O)[O-])cc1 (stereo not given) -0.59%
N#C/C(C(=O)NCc1ccccc1)=C1/N=C(NC(=O)c2cccs2)c2ccccc21 5.68%
CCOC(=O)C1=C(C)N=C2SCCC(=O)N2[C@@H]1c1cccs1 3.63%
NC(=O)CC(NC(=O)Cc1cccc2ccccc12)c1ccc(NC2CCC2)c([N+](=O)[O-])c1 (stereo not given) 15%
COC(=O)c1cn(C(=O)c2cccc(C)c2)c2ccccc12 1.71%
Cc1cccc(C(=O)NC(=S)NNC(=O)COc2ccc(Cl)cc2)c1 8.45%
O=C(Cc1ccccc1)NNC(=S)NC(=O)c1cccnc1 13.8%
Cc1cccc(C(=O)NC(=S)Nc2ccccc2C(=O)O)c1 3.36%
Cc1cccc(C(=O)NC(=S)NNC(=O)c2ccc(Cl)cc2)c1 86.2%
O=C(NC(=S)NNC(=O)c1ccccc1F)c1cccnc1 5.36%
Cc1ccc(C(=O)NC(=S)NNC(=O)COc2ccccc2C)cc1 -0.9%
Cc1cccc(NC(=S)NNC(=O)Cc2ccccc2)c1 15.6%
O=C(NNC(=S)NC(=O)c1cccnc1)c1ccc(Cl)cc1 71.2%
O=C(O)c1ccc2c(c1)SC1=NS(=O)(=O)CCN12 -2.18%
CCN1CCN(C(=O)CSc2cc(=O)n(CC)c3ccccc23)CC1 4.46%
CCC(C)NC(=O)CS(=O)Cc1nc(-c2ccccc2C)oc1C (stereo not given) 2.41%
Cn1c(N)c(C(=O)c2ccc(F)cc2F)c(=O)n(C)c1=O 5.53%
COC(=O)[C@H](Cc1ccccc1)NC(=O)O[C@H]1C(=O)c2ccc(OC)cc2O[C@@H]1c1ccc2c(c1)OCO2 -10.7%
CCCOC(=O)c1ccc(NC(=O)C2C3CCC(C3)C2C(=O)O)cc1 (stereo not given) 43.4%
CN(C(=O)c1ccc(NC(=O)C2CC=CCC2C(=O)O)cc1)c1ccccc1 (stereo not given) 45.1%
COC(=O)c1ccc(NC(=O)C2C3CCC(C3)C2C(=O)O)cc1 (stereo not given) 39%
O=C(O)C1CCCCC1C(=O)Nc1ccc(-c2ccccc2)cc1 (stereo not given) 6.02%
O=C(O)[C@H]1CCCC[C@H]1C(=O)Nc1ccc(Nc2ccccc2)cc1 54.9%
O=C(O)Cc1ccc(NC(=O)C2CC=CCC2C(=O)O)cc1 (stereo not given) 11.1%
CC(=O)Nc1ccc(NC(=O)C2CCCCC2C(=O)O)cc1 (stereo not given) 8.65%
CC(=O)Nc1ccc(NC(=O)[C@@H]2CCCC[C@@H]2C(=O)O)cc1 -3.15%
O=C(O)CCSCCCN1C(=O)c2cccc3cccc(c23)C1=O 8.08%
CCCc1cc(=O)[nH]c(SCC(=O)Nc2cc(C)on2)n1 3.41%
Cc1ccc(C2CC(C(F)(F)F)n3nc(C(=O)Nc4c(C)n(C)n(-c5ccccc5)c4=O)cc3N2)cc1 (stereo not given) 2.06%
COc1ccc(NC(=O)c2ccc(-n3c(C)ccc3C)cc2)c(OC)c1 4.59%
Cc1nc(C)c(-c2csc(Nc3ccc(F)cc3)n2)s1 -0.33%
Cc1ccc(Oc2ncc(-c3ccc(Cl)cc3)cn2)cc1 -3.58%
CCOC(=O)N1CCN(c2cc(N)c([N+](=O)[O-])cc2F)CC1 -0.96%
Cc1ccc(C(=O)Nc2ccn(Cc3ccc(F)cc3)n2)o1 2%
COc1ccc(C(=O)Nc2cccc(C(=O)NCc3ccccc3)c2)cc1 3.07%
Oc1ccc(C(c2nnnn2CCc2ccccc2)N2CCN(c3nc4ccccc4s3)CC2)cc1 (stereo not given) 3.87%
CCOC(=O)NCc1ccc(Cl)c(Cl)c1 -9.33%
CC(C)(C)OC(=O)CN1C(=O)C(Sc2n[nH]c(-c3ccccc3)n2)CCc2ccccc21 (stereo not given) 3.43%
CCSc1nc(N)nc(-c2cccs2)c1C#N 5.48%
CN(Cc1ccccc1)Cc1nc2c([nH]1)c(=O)[nH]c(=O)n2C -7.23%
CC(NC(=O)c1cccnc1)C(c1cccs1)N1CCN(C)CC1 (stereo not given) 0.81%
CN(C1CCCCC1)S(=O)(=O)c1ccc(NC(=O)C2CCCCC2C(=O)O)cc1 (stereo not given) 44%
O=C(O)Cc1ccc(NC(=O)C2CCCCC2C(=O)O)cc1 (stereo not given) 19%
CCOC(=O)N1CCN(C(=O)c2ccc(CS(=O)(=O)c3c(Cl)cccc3Cl)o2)CC1 3.87%
CCCCOc1ccc(C(=O)OCC(=O)Nc2cc(C)on2)cc1 2.23%
CCOC(=O)c1c(CSCc2ccccc2)oc2ccc(O)c(CN(C)C)c12 -2.1%
Cc1ccc2c(=O)[nH]c(Cc3ccccc3C(=O)O)nc2c1 2.27%
Cc1ccc(NN=C2c3ccccc3-c3ccccc32)cc1 5.01%
Cc1ccc(N/N=C2/CCCNC2=O)cc1 40.4%
Cc1ccc(N(CC(O)CN2C(=O)NC(C)(C)C2=O)S(=O)(=O)c2ccc(C)cc2)cc1 (stereo not given) -16.4%
O=C(O)c1ccc(/C=N/Nc2cccc(C(F)(F)F)c2)cc1 16.4%
Cc1ccc(/C=N/Nc2cccc(C(=O)O)c2)s1 53.6%
Fc1ccc(N/N=C/c2ccncc2)c(F)c1 -6.64%
Cc1ccc(/C=N/Nc2ccc(Cl)c(C(=O)O)c2)s1 49.5%
O=C(O)c1ccc(/C=N/NC(=O)c2ccc(F)cc2)cc1 7.3%
O=C(O)c1ccc(N/N=C/c2ccc(F)c(F)c2)cc1 50.5%
CC(C)(C)c1ccc(/C=N/Nc2cccc(C(=O)O)c2)cc1 12.1%
O=C(O)c1ccc(N/N=C/c2ccc(-c3ccccc3)cc2)cc1 2.22%
C=CCNC(=O)CN1CCC(NC(=O)c2ccco2)CC1 4.27%
Cc1ccc(/C=N/NC(=O)Cn2cncn2)cc1 2.86%
CC(=O)N1CCN(c2ccc(NC(=O)c3ccc4c(c3)OCO4)cc2)CC1 -9.38%
COc1ccc(C2Nc3ccccc3C(=O)N2c2ccccc2)cc1CN1CCOCC1 (stereo not given) -163%
CC(/C=C/c1ccc2c(c1)OCO2)=N/NC(=O)c1cccnc1 17.2%
Cc1ccc(NNC(=O)c2ccc(Cl)cc2)nn1 17.4%
COc1ccc(/C=N/Nc2ccc(C(=O)O)cc2)cc1OC 25.7%
COc1cc(/C=N/Nc2ccc(C(=O)O)cc2)ccc1O 22.3%
